Source: PubChem BioAssay AID1159580 (chemical genetic matrix, 2015)
The campaign covered roughly 5,500 compounds. About 2,000 (36%) were called active. About 18% were inconclusive and are not listed. No stated cut-off is given here; in the data, active means normalized growth mostly below about 0.91 (no sharp cut-off); inconclusive means no clear call, values can overlap the other calls; inactive means mostly above about 0.92. The list shows a part of the results.

Experiment: chemical genetic growth profiling, strain panel (AID 1159580);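 further: tested at 20 µM; growth read once vehicle control cultures reached saturation at 30 °C; 1 = growth at the plate median or of vehicle wells; lower values mean less growth of the strain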
Settings: S. cerevisiae deletion strains, growth OD

Measured: normalized growth

CC(=O)O[C@@H]1CC2C(C)(C)C(=O)C3OC3[C@]2(C)C2CC[C@@]3(C)[C@H](c4ccoc4)OC(=O)C4OC43[C@@]21C (stereo partly drawn)
inactive: locus YAL021C, strain ccr4, active compounds read low 0.988 | locus YAL026C, strain drs2, active compounds read low 0.984 | locus YAL030W, strain snc1, active compounds read low 0.993 | locus YBL061C, strain skt5, active compounds read low 0.97 | locus YBR009C, strain hhf1, active compounds read low 0.981 | locus YBR021W, strain FUR4, active compounds read low 0.964 | locus YBR023C, strain chs3, active compounds read low 0.982 | locus YBR171W, strain sec66, active compounds read low 0.966 | locus YBR229C, strain ROT2, active compounds read low 0.994 | locus YBR231C, strain swc5, active compounds read low 0.975 | locus YBR279W, strain paf1, active compounds read low 0.988 | locus YCL011C, strain gbp2, active compounds read low 0.993 | locus YCL016C, strain dcc1, active compounds read low 0.991 | locus YCL029C, strain bik1, active compounds read low 1 | locus YCL061C, strain MRC1, active compounds read low 0.988 | locus YCL069W, strain vba3, active compounds read low 0.982 | locus YCR088W, strain abp1, active compounds read low 0.987 | locus YDL005C, strain med2, active compounds read low 0.971 | locus YDL035C, strain GPR1, active compounds read low 1.01 | locus YDL040C, strain nat1, active compounds read low 0.972 | locus YDL074C, strain BRE1, active compounds read low 0.994 | locus YDL101C, strain DUN1, active compounds read low 1.01 | locus YDL185W, strain tfp1, active compounds read low 0.999 | locus YDL192W, strain arf1, active compounds read low 1.01 | locus YDR001C, strain nth1, active compounds read low 0.986 | locus YDR069C, strain doa4, active compounds read low 0.993 | locus YDR101C, strain arx1, active compounds read low 1.01 | locus YDR137W, strain rgp1, active compounds read low 1 | locus YDR150W, strain NUM1, active compounds read low 1.01 | locus YDR159W, strain sac3, active compounds read low 0.941 | locus YDR162C, strain NBP2, active compounds read low 1.02 | locus YDR195W, strain ref2 0.978 | locus YDR297W, strain sur2, active compounds read low 0.983 | locus YDR318W, strain mcm21, active compounds read low 0.997 | locus YDR334W, strain swr1, active compounds read low 0.972 | locus YDR335W, strain msn5, active compounds read low 0.987 | locus YDR388W, active compounds read low 1 | locus YDR392W, strain spt3, active compounds read low 0.966 | locus YDR502C, strain sam2, active compounds read low 0.992 | locus YEL003W, strain gim4, active compounds read low 0.979 | locus YEL037C, strain rad23, active compounds read low 0.974 | locus YEL061C, strain CIN8 (second series), active compounds read low 0.983 | locus YER015W, strain faa2, active compounds read low 0.992 | locus YER016W, strain bim1, active compounds read low 0.987 | locus YER110C, active compounds read low 1 | locus YER111C, strain swi4, active compounds read low 0.976 | locus YER155C, strain BEM2 (second series), active compounds read low 0.986 | locus YER155C, strain BEM2, active compounds read low 0.996 | locus YER167W, strain BCK2, active compounds read low 1.01 | locus YFR010W, strain ubp6, active compounds read low 0.964 | locus YGL078C, strain dbp3, active compounds read low 0.997 | locus YGL086W, strain mad1, active compounds read low 1.03 | locus YGL167C, strain pmr1, active compounds read low 0.971 | locus YGL173C, strain kem1, active compounds read low 0.986 | locus YGL227W, strain vid30, active compounds read low 0.988 | locus YGL240W, strain doc1, active compounds read low 0.96 | locus YGL248W, strain PDE1, active compounds read low 1.01 | locus YGL253W, strain hxk2, active compounds read low 0.94 | locus YGR135W, strain pre9, active compounds read low 0.975 | locus YGR252W, strain gcn5, active compounds read low 0.928 | locus YHR013C, strain ard1, active compounds read low 0.969 | locus YHR027C, strain rpn1, active compounds read low 0.978 | locus YHR030C, strain SLT2, active compounds read low 0.988 | locus YHR079C, strain IRE1 (second series), active compounds read low 1 | locus YHR079C, strain IRE1, active compounds read low 1 | locus YHR094C, strain hxt1, active compounds read low 1 | locus YHR129C, strain ARP1, active compounds read low 1.01 | locus YHR142W, strain chs7, active compounds read low 0.965 | locus YHR200W, strain rpn10, active compounds read low 1 | locus YIL066C, strain RNR3, active compounds read low 1.01 | locus YIL073C, strain SPO22, active compounds read low 1.04 | locus YIL125W, strain kgd1, active compounds read low 0.996 | locus YIR030C, strain dcg1, active compounds read low 0.998 | locus YJL092W, strain hpr5, active compounds read low 0.981 | locus YJL095W, strain BCK1 (second series), active compounds read low 0.99 | locus YJL095W, strain BCK1, active compounds read low 1 | locus YJL115W, strain asf1, active compounds read low 0.982 | locus YJL129C, strain trk1, active compounds read low 0.965 | locus YJL134W, strain LCB3, active compounds read low 1.01 | locus YJL154C, strain vps35, active compounds read low 0.98 | locus YJL164C, strain tpk1, active compounds read low 1.03 | locus YJL166W, strain qcr8, active compounds read low 0.987 | locus YJL168C, strain set2, active compounds read low 0.996
